Reference: PubChem BioAssay (NCI)
The panel holds about 79,000 compounds, 15% with a hit somewhere; the sample as a whole holds those more often. Values without a mark were called inactive. The source made the active and inactive calls. No stated cut-off is given here; in the data, active means growth inhibition above about 70%; inactive means the rest.

Assays:
[1] = NCI Yeast Anticancer Drug Screen. Data for the rad50 strain (AID 155);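 further: 0% = growth of vehicle-only cultures of the same strain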; conditions: S. cerevisiae rad50 strain growth inhibition; at 50.0 µM; hits give high values
Outline: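 Readout: growth inhibition relative to vehicle-treated cultures. Compound exposure was carried out in a genetically defined yeast strain deficient in DNA damage repair.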

[2] = NCI Yeast Anticancer Drug Screen. Data for the mec2-1 strain (AID 157); conditions: S. cerevisiae mec2-1 strain, at 50.0 µM, hits give high values
Outline: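 Yeast mec2-1 mutant treated with compound. Readout: growth inhibition vs vehicle controls.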

[3] = NCI Yeast Anticancer Drug Screen. Data for the sgs1 mgt1 strain (AID 161);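 further: 0% = growth of cultures given vehicle only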; conditions: S. cerevisiae sgs1 mgt1 strain, at 50.0 µM, hits give high values
Outline: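 Test agents were incubated with a DNA-repair-mutant yeast strain. Growth was then read and compared against vehicle-treated controls.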

[4] = NCI Yeast Anticancer Drug Screen. Data for the cln2 rad14 strain (AID 165);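 further: 0% = growth equal to vehicle treated cultures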; conditions: S. cerevisiae cln2 rad14 strain, at 50.0 µM, hits give high values
Outline: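 cln2 rad14 yeast strain; compound exposure; growth inhibition read vs vehicle controls.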

[5] = NCI Yeast Anticancer Drug Screen. Data for the bub3 strain (AID 167); conditions: S. cerevisiae bub3 mutant strain, at 50.0 µM, hits give high values
Outline: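 Readout: yeast growth inhibition, expressed relative to vehicle-only wells. The test organism is a mutant strain from a panel with lesions in DNA repair or checkpoint genes.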

[6] = NCI Yeast Anticancer Drug Screen. Data for the mlh1 rad18 strain (AID 175); conditions: S. cerevisiae mlh1 rad18 strain growth inhibition; at 50.0 µM; hits give high values
Outline: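 Yeast w/ defined DNA-repair lesions; compound exposure; growth vs vehicle controls → % inhibition.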

## NC(=O)c1nnsc1N/N=C/c1ccc([N+](=O)[O-])cc1
[1]
  growth inhibition: 8.85%
[2]
  growth inhibition: 25.9%
[3]
  growth inhibition: -25.1%
[4]
  growth inhibition: -2.05%
[5]
  growth inhibition: -20.1%
[6]
  growth inhibition: -5.1%

## Cc1ccccc1N(C(=O)C(=O)O)c1ccccc1C
[1]
  growth inhibition: 1.35%
[2]
  growth inhibition: 7.75%
[3]
  growth inhibition: 8%
[4]
  growth inhibition: 7.95%
[5]
  growth inhibition: -0.5%
[6]
  growth inhibition: 0.15%

## Cc1cccc(C(=O)c2ccc(C)cc2C)c1
[1]
  growth inhibition: 17.1%
[2]
  growth inhibition: 6.65%
[3]
  growth inhibition: -7.55%
[4]
  growth inhibition: 6.75%
[5]
  growth inhibition: -0.7%
[6]
  growth inhibition: 5.4%

## CCNC(=O)C(CC)(CO)CO
[1]
  growth inhibition: -16.4%
[2]
  growth inhibition: -3.4%
[3]
  growth inhibition: -3.95%
[4]
  growth inhibition: 6.2%
[5]
  growth inhibition: 0.65%
[6]
  growth inhibition: 4.5%

## Br/C=C\Br
[1]
  growth inhibition: -2.85%
[2]
  growth inhibition: 0.15%
[3]
  growth inhibition: -7.45%
[4]
  growth inhibition: 28.6%
[5]
  growth inhibition: -12.8%
[6]
  growth inhibition: 5.35%

## Cc1ccccc1CCCC(C(=O)O)C(=O)O
[1]
  growth inhibition: -18.8%
[2]
  growth inhibition: -7.75%
[3]
  growth inhibition: 10.8%
[4]
  growth inhibition: -2.8%
[5]
  growth inhibition: -1.55%
[6]
  growth inhibition: 1.75%

## Cc1ccc(N=Nc2ccc(C)cc2NC(=S)Nc2ccccc2)cc1
[1]
  growth inhibition: -11.2%
[2]
  growth inhibition: -0.95%
[3]
  growth inhibition: -12.3%
[4]
  growth inhibition: -20.9%
[5]
  growth inhibition: 7.7%
[6]
  growth inhibition: -8.75%

## Cc1ccc(-c2nc(-c3nccc4ccccc34)oc2-c2ccccc2)cc1
[1]
  growth inhibition: -6%
[2]
  growth inhibition: 0.45%
[3]
  growth inhibition: -45.4%
[4]
  growth inhibition: -28.4%
[5]
  growth inhibition: -29.7%
[6]
  growth inhibition: 5.2%

## CC(C)(C)NNC(=O)/C(=C/c1ccc([N+](=O)[O-])cc1)NC(=O)c1ccccc1
[1]
  growth inhibition: 11.6%
[2]
  growth inhibition: -17.3%
[3]
  growth inhibition: -8.5%
[4]
  growth inhibition: 5.2%
[5]
  growth inhibition: -6.2%
[6]
  growth inhibition: -15.7%

## CN(C)c1ccc(/C=C(\C#N)c2nc(-c3cc4ccccc4oc3=O)cs2)cc1
[1]
  growth inhibition: -2.45%
[2]
  growth inhibition: -13.6%
[3]
  growth inhibition: -23%
[4]
  growth inhibition: -4.3%
[5]
  growth inhibition: -35.7%
[6]
  growth inhibition: -63.2%

## CCCCCC1(C=O)C(=O)NC(=O)N1C (stereo not given)
[1]
  growth inhibition: 2.25%
[2]
  growth inhibition: -5.45%
[3]
  growth inhibition: -1.45%
[4]
  growth inhibition: -0.45%
[5]
  growth inhibition: -0.05%
[6]
  growth inhibition: -8.2%

## O=C(Cl)c1cc(Cl)cc(Cl)c1Br
[1]
  growth inhibition: 12.9%
[2]
  growth inhibition: 4.7%
[3]
  growth inhibition: 34.5%
[4]
  growth inhibition: 17.6%
[5]
  growth inhibition: 15.9%
[6]
  growth inhibition: 25.7%

## CC(C)CC(=O)NS(=O)(=O)c1ccccc1
[1]
  growth inhibition: -6.15%
[2]
  growth inhibition: 5.05%
[3]
  growth inhibition: -3.05%
[4]
  growth inhibition: 5.2%
[5]
  growth inhibition: -17.4%
[6]
  growth inhibition: -22.2%

## C=C1CC(Cn2cc(C)c(=O)[nH]c2=O)(c2ccc(-c3ccccc3)cc2)OC1=O (stereo not given)
[1]
  growth inhibition: 8.9%
[2]
  growth inhibition: -5.35%
[3]
  growth inhibition: 38.6%
[4]
  growth inhibition: 37.7%
[5]
  growth inhibition: 29.5%
[6]
  growth inhibition: 47.1%

## COc1cc(C=C(C#N)C#N)ccc1OC(=O)c1cc(OC)c(OC)c(OC)c1
[1]
  growth inhibition: -1.5%
[2]
  growth inhibition: -5.6%
[3]
  growth inhibition: 15.8%
[4]
  growth inhibition: 2.2%
[5]
  growth inhibition: 4.45%
[6]
  growth inhibition: -6.25%

## CC(=O)OC(C)C(=O)OCC1OC(OC(=O)C(C)OC(C)=O)C(OC(=O)C(C)OC(C)=O)C(OC(=O)C(C)OC(C)=O)C1OC(=O)C(C)OC(C)=O (stereo not given)
[1]
  growth inhibition: 7.6%
[2]
  growth inhibition: -13.8%
[3]
  growth inhibition: -10.6%
[4]
  growth inhibition: -42.4%
[5]
  growth inhibition: -12.1%
[6]
  growth inhibition: 7.95%

## CCN(CC)CCn1[nH]c2c3ccc(=O)cc3sc3c(NCCN)ccc1c32
[1]
  growth inhibition: 13.3%
[2]
  growth inhibition: -3.35%
[3]
  growth inhibition: -12.7%
[4]
  growth inhibition: -5.55%
[5]
  growth inhibition: 2.5%
[6]
  growth inhibition: -2.4%

## CCCC(O)c1ccccc1C (stereo not given)
[1]
  growth inhibition: 17.6%
[2]
  growth inhibition: 13.9%
[3]
  growth inhibition: 1.4%
[4]
  growth inhibition: -17.2%
[5]
  growth inhibition: 4.6%
[6]
  growth inhibition: 12.1%

## CCCCCCCCCCCCCCCC(=O)OCC1OC(OC2(COC(=O)CCCCCCCCCCCCCCC)OC(COC(=O)CCCCCCCCCCCCCCC)C(OC(=O)CCCCCCCCCCCCCCC)C2OC(=O)CCCCCCCCCCCCCCC)C(OC(=O)CCCCCCCCCCCCCCC)C(OC(=O)CCCCCCCCCCCCCCC)C1OC(=O)CCCCCCCCCCCCCCC (stereo not given)
[1]
  growth inhibition: -6.25%
[2]
  growth inhibition: -26%
[3]
  growth inhibition: -34.1%
[4]
  growth inhibition: -14.7%
[5]
  growth inhibition: -13.9%
[6]
  growth inhibition: -6%

## CSc1nc(SC)c2cnn(C3OC(CO)C(O)C3O)c2n1 (stereo not given)
[1]
  growth inhibition: 12%
[2]
  growth inhibition: -1.1%
[3]
  growth inhibition: 20.9%
[4]
  growth inhibition: 3.25%
[5]
  growth inhibition: 16.4%
[6]
  growth inhibition: 33.4%

## O=C(COc1cc(Cl)ccc1Cl)NCc1ccc(Cl)cc1
[1]
  growth inhibition: 15.2%
[2]
  growth inhibition: 2.1%
[3]
  growth inhibition: 12.6%
[4]
  growth inhibition: 10.1%
[5]
  growth inhibition: 34.1%
[6]
  growth inhibition: 14.8%

## Cc1cc(O)c(/C=N/C(=S)Nc2ccccc2)c(=O)o1
[1]
  growth inhibition: -20.4%
[2]
  growth inhibition: -48.8%
[3]
  growth inhibition: -24.1%
[4]
  growth inhibition: -8.65%
[5]
  growth inhibition: -48.2%
[6]
  growth inhibition: -39%

## O=C1OC(c2ccccc2)=N/C1=C\c1cccnc1
[1]
  growth inhibition: 12.3%
[2]
  growth inhibition: -3.25%
[3]
  growth inhibition: 0%
[4]
  growth inhibition: -10.3%
[5]
  growth inhibition: -5.8%
[6]
  growth inhibition: 13.1%

## O=C1CCCCCCCCC1=O
[1]
  growth inhibition: 3.5%
[2]
  growth inhibition: -6.4%
[3]
  growth inhibition: -11.3%
[4]
  growth inhibition: -4.05%
[5]
  growth inhibition: -12.8%
[6]
  growth inhibition: -11.2%

## CCCCCCCCCCCCCBr
[1]
  growth inhibition: 29.8%
[2]
  growth inhibition: -0.95%
[3]
  growth inhibition: 13.2%
[4]
  growth inhibition: 19.9%
[5]
  growth inhibition: 18.1%
[6]
  growth inhibition: 15.8%

## O=C(O)c1nc(N=Nc2ccc(S(=O)(=O)O)cc2)[nH]c1C(=O)O
[1]
  growth inhibition: 25.1%
[2]
  growth inhibition: -4.85%
[3]
  growth inhibition: 9.8%
[4]
  growth inhibition: -30.7%
[5]
  growth inhibition: -2%
[6]
  growth inhibition: 21.2%

## CCN(CC)CC#CCCCN(CC)CC
[1]
  growth inhibition: -29.3%
[2]
  growth inhibition: -30.2%
[3]
  growth inhibition: -27.9%
[4]
  growth inhibition: 1.75%
[5]
  growth inhibition: -44.5%
[6]
  growth inhibition: -7.6%

## Oc1c(Cl)cc(N=Cc2ccc(N(CCCCl)CCCCl)cc2)cc1Cl
[1]
  growth inhibition: 92.6% (active)
[2]
  growth inhibition: 14.7%
[3]
  growth inhibition: 94.8% (active)
[4]
  growth inhibition: 92% (active)
[5]
  growth inhibition: -13.6%
[6]
  growth inhibition: 80% (active)

## CCOC(=O)[C@H]1CS[C@]2(c3ccco3)CC(=O)N12
[1]
  growth inhibition: 14.4%
[2]
  growth inhibition: 8.1%
[3]
  growth inhibition: -12.6%
[4]
  growth inhibition: -36.2%
[5]
  growth inhibition: 1.6%
[6]
  growth inhibition: 44.1%

## COC(=O)CCC(N)C(=O)O (stereo not given)
[1]
  growth inhibition: 10.2%
[2]
  growth inhibition: -11.2%
[3]
  growth inhibition: -7.15%
[4]
  growth inhibition: -10.3%
[5]
  growth inhibition: -24.9%
[6]
  growth inhibition: -4.2%

## CCCCOC(=O)NC(=O)c1cc2cc(I)cc(I)c2oc1=O
[1]
  growth inhibition: 3.45%
[2]
  growth inhibition: 5.8%
[3]
  growth inhibition: -7.75%
[4]
  growth inhibition: -50.2%
[5]
  growth inhibition: -10.6%
[6]
  growth inhibition: 17.6%

## COc1ccc(N=Nc2ccc(OC)cc2C)c(C)c1
[1]
  growth inhibition: 1.7%
[2]
  growth inhibition: -2.3%
[3]
  growth inhibition: 1.9%
[4]
  growth inhibition: -4.7%
[5]
  growth inhibition: 10%
[6]
  growth inhibition: 7.15%

## COc1cc(C=O)cc(OC)c1
[1]
  growth inhibition: -19.3%
[2]
  growth inhibition: -49.3%
[3]
  growth inhibition: -20.4%
[4]
  growth inhibition: 12.4%
[5]
  growth inhibition: -51%
[6]
  growth inhibition: -2.25%

## Cc1ccc2c(Nc3ccc(NS(C)(=O)=O)cc3C)c3ccccc3nc2c1
[1]
  growth inhibition: 42.4%
[2]
  growth inhibition: -27.4%
[3]
  growth inhibition: 6.2%
[4]
  growth inhibition: 4.2%
[5]
  growth inhibition: 4.25%
[6]
  growth inhibition: -23.5%

## ON=C(C(Cl)(Cl)Cl)C(Cl)(Cl)Cl
[1]
  growth inhibition: -17.2%
[2]
  growth inhibition: -26%
[3]
  growth inhibition: -8.35%
[4]
  growth inhibition: 4.9%
[5]
  growth inhibition: -11.9%
[6]
  growth inhibition: -29.8%

## c1ccc(Nc2nnc(-c3nsc4ccccc34)o2)cc1
[1]
  growth inhibition: -34.5%
[2]
  growth inhibition: -40.9%
[3]
  growth inhibition: -42.8%
[4]
  growth inhibition: -1.4%
[5]
  growth inhibition: -31.9%
[6]
  growth inhibition: -35.9%

## CC(=O)OC1CC2CC1C1CC=CC21 (stereo not given)
[1]
  growth inhibition: 35.2%
[2]
  growth inhibition: -2%
[3]
  growth inhibition: -0.4%
[4]
  growth inhibition: 34.1%
[5]
  growth inhibition: 2.4%
[6]
  growth inhibition: 14.4%

## CCCCCCCCCC(C)(O)C(N)=O (stereo not given)
[1]
  growth inhibition: 15.1%
[2]
  growth inhibition: -6.15%
[3]
  growth inhibition: 13.2%
[4]
  growth inhibition: -21.6%
[5]
  growth inhibition: -5.65%
[6]
  growth inhibition: 9.65%

## COCCCN1CC(=O)N2Cc3ccccc3CN2C(=O)C1
[1]
  growth inhibition: -9.15%
[2]
  growth inhibition: -13%
[3]
  growth inhibition: -15.2%
[4]
  growth inhibition: -3.6%
[5]
  growth inhibition: 2.95%
[6]
  growth inhibition: -4.6%

## O=S(=O)(O)c1cc(Cl)c(O)c(Cl)c1
[1]
  growth inhibition: 7.25%
[2]
  growth inhibition: -21.8%
[3]
  growth inhibition: 9.15%
[4]
  growth inhibition: -41.9%
[5]
  growth inhibition: 6.8%
[6]
  growth inhibition: 23.2%
